Many of the other results were omitted from the sample, so hits are more common in it than they were.
TbREL1 inh: TbREL1 RNA ligase inhibitors, primary screen, biochemical, FRET fluorescence; RNA-editing ligase 1, mitochondrial (Trypanosoma brucei brucei), P86926; TbREL1 RNA ligation; inhibition, % at 9.66 µM; 89,000 tested, 0.49% active; AID 1117264, 2014;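 active means inhibition above the mean inhibition across all screened compounds plus 3 SD, cut at about 11% in these data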;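 further: 0% = plate median of test wells and 100% = NSC42067 control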
Target sequence (P86926 whole entry, looked up): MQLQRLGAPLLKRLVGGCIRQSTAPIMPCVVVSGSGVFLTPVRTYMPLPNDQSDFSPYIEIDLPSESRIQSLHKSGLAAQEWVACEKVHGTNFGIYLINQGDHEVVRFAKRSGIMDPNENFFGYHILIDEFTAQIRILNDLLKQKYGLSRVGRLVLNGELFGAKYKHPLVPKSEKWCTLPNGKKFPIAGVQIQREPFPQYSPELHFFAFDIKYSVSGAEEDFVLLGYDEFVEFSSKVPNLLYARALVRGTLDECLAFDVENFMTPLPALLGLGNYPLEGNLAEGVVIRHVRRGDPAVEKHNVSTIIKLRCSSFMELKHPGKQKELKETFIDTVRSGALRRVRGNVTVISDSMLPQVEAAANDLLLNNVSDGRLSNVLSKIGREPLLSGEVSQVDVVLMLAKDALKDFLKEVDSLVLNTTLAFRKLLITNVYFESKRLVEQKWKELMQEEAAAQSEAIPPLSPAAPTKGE
TbREL1 confirm: TbREL1 RNA ligase inhibitors, confirmation, biochemical, FRET fluorescence, triplicate. inhibition, % at 9.66 µM. TbREL1 RNA ligation. AID 1117282, 2014. shares compounds with TbREL1 inh. 390 tested, 37% active;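 active means mean inhibition across replicates above a set limit taken from the earlier primary screen, cut at about 11% in these data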;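 further: 0% = REL1 with substrate and DMSO and 100% = REL1 plus control inhibitor NSC42067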
The depositor's hits bear a star.

Screening Nc1nc2cc3c(cc2cc1C(=O)NCCc1c[nH]c2ccccc12)OCO3 returned TbREL1 inh -2.
Screening CC(C)(N[C@@H](Cc1ccccc1)C(=O)NCCCc1ccccc1)C(=O)NCc1ccccc1 returned TbREL1 inh -3.
For CCn1c(=O)n(CC(=O)N2CCN(c3ccc(F)cc3)CC2)c(=O)c2ccccc21 the results were TbREL1 inh 3.
For COC(=O)C1=C(C)N(CCCC(=O)O)C(=O)NC1c1ccc(C(F)(F)F)cc1 (centres undefined) the results were TbREL1 inh 1.
For COCCNC[C@@]12CO[C@H](c3ccc(Cl)cc3)N1[C@@H](c1ccc(Cl)cc1)SC2 the results were TbREL1 inh -4.
CC1CCN(C2=NC(=O)N(c3ccc(Br)cc3)C(=O)C2)CC1 was read as TbREL1 inh -4.
N[C@H](C(=O)Nc1ccc(Cl)cc1C(=O)c1ccc[nH]1)c1ccccc1 was read as TbREL1 inh 8.
For COC(=O)[C@@]12CCCCC3=C1N(CCC3)C(=O)[C@H]2CC(=O)N1CCOCC1 the results were TbREL1 inh 1.
Screening COc1ccc(/C=C/C(=O)OCC(=O)c2ccc3c(c2)NC(=O)CO3)c(OC)c1 returned TbREL1 inh 1.
`CC(=O)CSc1nc(N)c(C#N)c(-c2cccs2)c1C#N` gave TbREL1 inh 3.
Screening CC1(C)CC(NC(=O)Nc2ccc([N+](=O)[O-])cc2)CC(C)(C)N1 returned TbREL1 inh 0.
CCSc1nnc(-c2ccco2)n1C was read as TbREL1 inh 0.
`Cn1c(SCC(=O)c2ccc(-c3ccccc3)cc2)nnc1-c1ccco1` gave TbREL1 inh 3.
For Cc1[nH]c2ccccc2c1CC(=O)Nc1ccc(Nc2ccccc2)cc1 the results were TbREL1 inh -4.
Cc1ccc2nc(-c3ccc(NC(=O)CSc4nnc(-c5ccccc5)n4Cc4ccco4)cc3)sc2c1 was read as TbREL1 inh -2.
Screening Oc1ccc(CNc2ccc(C(F)(F)F)cc2F)c2cccnc12 returned TbREL1 inh 13* and TbREL1 confirm -3.
`Cc1nc(C)n(CC(O)COc2ccc3ccccc3c2)n1` (centres undefined) gave TbREL1 inh -3.
For NS(=O)(=O)c1ccc(NC(=O)c2cccc(N3C(=O)c4ccccc4C3=O)c2)cc1 the results were TbREL1 inh 12* and TbREL1 confirm 23*.
For COC(=O)C1=C(C)N(Cc2ccc(F)cc2)C(=S)NC1c1cccc(OC)c1 (centres undefined) the results were TbREL1 inh -6.
Screening CCOC(=O)c1oc2cccc(O)c2c1C returned TbREL1 inh 1.
COCCOc1ccc(C(F)(F)F)cc1NC(=O)CN1C(=O)NC(C)(c2ccc3c(c2)OCO3)C1=O (centres undefined) was read as TbREL1 inh -2.
`Cn1c(N)c(C(=O)CSc2nnc(C3CC3)n2Cc2ccccc2)c(=O)[nH]c1=O` gave TbREL1 inh -3.
Screening O=C(CCCCCN1C(=O)C2C3C=CC(C3)C2C1=O)Nc1ccc2ncccc2c1 (centres undefined) returned TbREL1 inh 4.
`COc1ccc(OC)c(C(=O)CSc2nnc(SCc3cccc4ccccc34)s2)c1` gave TbREL1 inh -4.
CCCCCCCN1C(Nc2ccccc2)=NC[C@@H]1CC(C)C was read as TbREL1 inh 12* and TbREL1 confirm 20*.
Cc1ccc(CN2CCCCC(NC(=O)Nc3cccc([N+](=O)[O-])c3)C2=O)cc1 (centres undefined) was read as TbREL1 inh 6.
`c1ccc(OCc2nnc(SCc3nc4ccccc4[nH]3)n2-c2ccccc2)cc1` gave TbREL1 inh 3.
For O=C(CSc1nnc(-c2cccnc2)n1Cc1ccco1)Nc1ccc(F)cc1Cl the results were TbREL1 inh -2.
For CCc1ccc(OCCOCCN2CCN(C)CC2)cc1 the results were TbREL1 inh 16* and TbREL1 confirm 8.
CC(C)CCNC(=O)C1CCN(c2cncnc2)CC1 was read as TbREL1 inh -4.
Screening CSCCCNC(=O)CN1C(=O)C2CCCCN2C(=O)c2ccccc21 (centres undefined) returned TbREL1 inh -3.
For CCc1cc(C(=O)N(C)CC(=O)Nc2c(Cl)cccc2Cl)sc1C the results were TbREL1 inh 0.
Screening COC(=O)C1=C(C)N(Cc2ccccc2C(F)(F)F)C(=NCc2ccccc2)NC1CCc1ccccc1 (centres undefined) returned TbREL1 inh 21* and TbREL1 confirm 20*.
Screening CC(C)Nc1nc(NCCOc2ccccc2Cl)c2sc(-c3ccccc3)cc2n1 returned TbREL1 inh 13* and TbREL1 confirm 16*.

High-throughput results as filed in PubChem.
